According to PubChem BioAssay (EPA / NIEHS):
Activity calls are given as the source filed them. The calls were made as follows: active = hit-call score of the fitted dose curve at least 0.9, where 1 is the maximum; inactive = score below 0.9.

Legend:
Conditions in all cases: mRNA level, 48 h; actives raise or lower the signal
[1] = read-out: Lipoprotein lipase (LPL), LPL (gene 4023); assay: LTEA_HepaRG_LPL: Life Technologies and Expression Analysis (LTEA) Assay for Lipoprotein lipase (LPL) using HepaRG (AID 2283515)
Method in brief: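 Differentiated human HepaRG cells in serum-free induction medium were exposed in duplicate for 48 h to eight half-log concentrations (top 100 uM) in 0.5% DMSO. LPL mRNA was quantified by TaqMan qRT-PCR, normalized to ACTB, GAPDH and POLR2A.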

[2] = read-out: MicroRNA 122 (MIR122), gene 406906; assay: LTEA_HepaRG_MIR122: Life Technologies and Expression Analysis (LTEA) Assay for MicroRNA 122 (MIR122) using HepaRG (AID 2283516); also: the transcript read is the microRNA miR-122
Method in brief: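 Differentiated human HepaRG cells in serum-free induction medium exposed 48 h to 8 half-log concentrations from 100 uM in 0.5% DMSO, duplicate. MIR122 quantified by Fluidigm TaqMan qRT-PCR, normalised to ACTB, GAPDH, POLR2A; fold change fitted bidirectionally versus DMSO.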

[3] = read-out: matrix metalloproteinase-10 (MMP10), MMP10 (gene 4319); assay: LTEA_HepaRG_MMP10: Life Technologies and Expression Analysis (LTEA) Assay for matrix metalloproteinase-10 (MMP10) using HepaRG (AID 2283517)
Method in brief: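 HepaRG, collagen I, ~100,000 cells/well; serum-free induction medium; 48 h exposure, duplicate, 8-pt half-log to 100 uM, 0.5% DMSO. Readout: TaqMan qRT-PCR, normalized to ACTB/GAPDH/POLR2A; bidirectional fit vs DMSO.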

MYC, MYC (gene 4609) = assay: LTEA_HepaRG_MYC: Life Technologies and Expression Analysis (LTEA) Assay for MYC using HepaRG (AID 2283518)
Method in brief: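 Differentiated human HepaRG cells, plated 48 h then switched to serum-free induction medium, were exposed in duplicate for 48 h to 8-point half-log series up to 100 uM in 0.5% DMSO. MYC mRNA measured by qRT-PCR, normalized to ACTB/GAPDH/POLR2A.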

[4] = read-out: matrix metalloproteinase-3 (MMP3), MMP3 (gene 4314); assay: LTEA_HepaRG_MMP3: Life Technologies and Expression Analysis (LTEA) Assay for matrix metalloproteinase-3 (MMP3) using HepaRG (AID 2283519)
Method in brief: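 Differentiated human HepaRG cells, plated 48 h on collagen I, were exposed in duplicate for 48 h in serum-free induction medium to eight half-log concentrations up to 100 uM in 0.5% DMSO. MMP3 mRNA was quantified by TaqMan qRT-PCR, normalised to ACTB, GAPDH and POLR2A.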

[5] = read-out: Paternally Expressed 10 (PEG10), PEG10 (gene 23089); assay: LTEA_HepaRG_PEG10: Life Technologies and Expression Analysis (LTEA) Assay for Paternally Expressed 10 (PEG10) using HepaRG (AID 2283520)
Method in brief: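 Differentiated HepaRG cells exposed 48 h in serum-free induction medium to eight half-log concentrations topping at 100 uM, 0.5% DMSO, in duplicate. PEG10 mRNA quantified by TaqMan qRT-PCR, normalized to ACTB, GAPDH and POLR2A; bidirectional fit versus DMSO.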

[6] = read-out: Phosphatase and tensin (PTEN), PTEN (gene 5728); assay: LTEA_HepaRG_PTEN: Life Technologies and Expression Analysis (LTEA) Assay for Phosphatase and tensin (PTEN) using HepaRG (AID 2283523)
Method in brief: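 Differentiated human HepaRG cells, plated 48 h then switched to serum-free induction medium, were exposed in duplicate for 48 h to eight half-log concentrations up to 100 uM in 0.5% DMSO. PTEN mRNA measured by TaqMan qRT-PCR, normalized to ACTB/GAPDH/POLR2A, bidirectional fit versus DMSO.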

[7] = read-out: solute carrier (SLC22A1), SLC22A1 (gene 6580); assay: LTEA_HepaRG_SLC22A1: Life Technologies and Expression Analysis (LTEA) Assay for solute carrier (SLC22A1) using HepaRG (AID 2283524)
Method in brief: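 Human HepaRG cells were plated 48 h, switched to serum-free induction medium, then exposed in duplicate for 48 h to 8-point half-log series from 100 uM in 0.5% DMSO. SLC22A1 mRNA measured by qRT-PCR, normalized to ACTB/GAPDH/POLR2A, fitted bidirectionally versus DMSO.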

Measured: AC50

NC(=O)N(O)[C@@H]1COc2cc(OCc3ccccc3)ccc21
inactive: all assays above

CCCCCCCCN(C)C
inactive: all assays above

c1ccc(C(O[C@@H]2CCCN(CCc3ccc4c(c3)OCO4)C2)c2ccccc2)cc1
active: [2] 69.7 µM | MYC, MYC (gene 4609) 83.4 µM | [4] 25.2 µM | [5] 13.1 µM | [6] 79.6 µM | [7] 79.2 µM
inactive: [1] | [3]

CC(C)c1nnc2ccc(-c3ocnc3-c3cc(F)ccc3F)cn12
active: [2] 50 µM | [4] 7.09 µM | [7] 15.4 µM
inactive: all other assays above

COc1cc2c(c(OC)c1OC)-c1ccc(OC)c(=O)cc1[C@@H](NC(C)=O)CC2
inactive: [6]
active: [1] 0.096 µM | [2] 0.113 µM | [3] 0.0147 µM | MYC, MYC (gene 4609) 0.144 µM | [4] 0.152 µM | [5] 0.112 µM | [7] 0.105 µM

CCCCCCCCCC
inactive: all assays above

CCn1nc(C)c2c1C(=O)NCC(c1ccc(O)cc1)=N2
inactive: all assays above

CCCCCCCCCCCCCCCCOS(=O)(=O)O
active: [7] 38.6 µM
inactive: all other assays above

Cn1cc[nH]c1=S
inactive: all assays above

COc1cc(C(C)C)c2c(c1)S(=O)(=O)N(COc1cc(=O)n3cccc(OCCN4CCCCC4)c3n1)C2=O
inactive: MYC, MYC (gene 4609)
active: [1] 21.2 µM | [2] 23.4 µM | [3] 21.1 µM | [4] 19.7 µM | [5] 19.5 µM | [6] 22.6 µM | [7] 20.8 µM

OC(CCl)CCl
inactive: all assays above

CCCCOC(=O)c1ccccc1
inactive: all assays above

O=C(O)[C@H](O)[C@@H](O)C(=O)O
inactive: all assays above

OCC(CO)(CO)CO
inactive: all assays above

CC1(C)C(=O)N(Cl)C(=O)N1Cl
inactive: all assays above

CCCCCCOC(=O)CC(CC(=O)OCCCCCC)(OC(=O)CCC)C(=O)OCCCCCC
inactive: all assays above

CCc1cccc(CC)c1N
inactive: all assays above

Cc1nccn1-c1ccc(Sc2cccc(C3(C(N)=O)CCOCC3)c2)cc1
active: [1] 0.913 µM | [2] 15.1 µM | [3] 17.6 µM | MYC, MYC (gene 4609) 9.67 µM | [5] 2.9 µM | [6] 28 µM | [7] 11.2 µM
inactive: [4]
